From ChEMBL document CHEMBL3988442, “University of Dundee, Small-Polar-MMV Screening Library” (2021)
The campaign covered roughly 48,000 compounds. About 13,000 (27%) showed an effect of 50% or more. The list shows a part of the results.

System: Wolbachia pipientis
Experiment: Anti-Wolbachia Cell-Based Screen
Format: functional
Design: scale not given: in the data most compounds retested in dose-response had high values
Conditions: 5 µM

Going from `OCC(O)CSCc1cc(Cl)ccc1Cl` (configuration not stated) to `CC(NCC1CCN(CCO)CC1)c1ccc(F)c(Cl)c1` (configuration not stated), the “Percent Effect” value rises from -6.234% to 2.095%.

Going from `O=C(c1cc2c([nH]c1=O)CCC2)N1CCCC1c1ccc(F)cc1` (configuration not stated) to `CC(C)NC(=O)[C@@H]1C[C@@H](N)CN1C(=O)c1cc2c([nH]c1=O)CCCC2`, the “Percent Effect” value falls from 20.74% to 7.662%.

Compared with `CC(=O)NC(c1cc(F)ccc1F)C1CC1` (configuration not stated), `CC(=O)NC1CCCc2c1[nH]c1ccc(F)cc21` (configuration not stated) is higher in “Percent Effect” value: 0.9467% for the first, 97.09% for the second.

Going from `O=C(NC1CCCc2c1[nH]c1ccc(F)cc21)c1n[nH]c2c1CCC2` (configuration not stated) to `O=C(NC1CCCc2c1[nH]c1ccc(F)cc21)c1n[nH]c2c1CCCC2` (configuration not stated), the “Percent Effect” value falls from 132.4% to 120.6%.

Going from `O=C(NCC1CC1)c1n[nH]c2c1CNCC2.O=C(O)C(F)(F)F.O=C(O)C(F)(F)F` to `O=C(NC1CCC1)c1n[nH]c2c1CNCC2`, the “Percent Effect” value rises from -32.44% to -9.631%.

Going from `O=C1CC(N(C(=O)c2ccc3[nH]c4c(c3c2)CCCC4)C2CC2)C(=O)N1` (configuration not stated) to `Cc1ccc(F)cc1NC(=O)CNc1cccc2c1CCCC2`, the “Percent Effect” value falls from 7.465% to -15.05%.

First: C/C=C(\C)CN1C[C@H](NC(=O)c2cc[nH]c2C)[C@@H](C2CC2)C1
Second: CC(C)CNC(=O)c1cc(C2CC2)nc2c1c(C1CCCN1)nn2C (configuration not stated)
The “Percent Effect” value of the first is lower: -10.95% for the first, 129.8% for the second.

Compared with `CN(C)c1ncncc1NC(=O)Cc1c[nH]c2ccc(F)cc12`, `Cc1noc(C(C)C)c1C(=O)NCC(c1cccc(F)c1)N(C)C` (configuration not stated) is lower in “Percent Effect” value: -1.659% for the first, -3.913% for the second.

First: CC(=O)c1cccc(OCCCC(=O)N(C)CCC(F)(F)F)c1
Second: CN(C)C(=O)N1CCc2onc(C(=O)Nc3cccnc3)c2C1.O=C(O)C(F)(F)F
The “Percent Effect” value of the first is higher: 2.017% for the first, -32.01% for the second.

First: COC(C)c1noc(CN2CCCNCC2)n1 (configuration not stated)
Second: CCOC(C)c1noc(CN2CCNCC2)n1 (configuration not stated)
The “Percent Effect” value of the first is higher: -0.5202% for the first, -2.697% for the second.

First: CN(C)C(=O)N1CCCC(C(=O)N(C)Cc2cnc(N)nc2)C1 (configuration not stated)
Second: CN(C)C(=O)N1CCCC(C(=O)N(C)CCCc2cnn(C)c2)C1 (configuration not stated)
The “Percent Effect” value of the first is higher: 11.15% for the first, 4.306% for the second.

Going from `Cc1ccn(-c2ccc(C(=O)N3CCCC(C(N)=O)C3)cc2)n1` (configuration not stated) to `NCc1cnn(-c2ccccc2C(=O)N2CCCC(C(N)=O)C2)c1` (configuration not stated), the “Percent Effect” value rises from -6.024% to 94.05%.

First: CNC(=O)C1CCCN(C(=O)NCCC2Cc3ccccc3C2)C1 (configuration not stated)
Second: CNC(=O)C1CCCN(C(=O)c2ccccc2-n2cc(CN)cn2)C1 (configuration not stated)
The “Percent Effect” value of the first is lower: -25.4% for the first, 111.9% for the second.

Compared with `CN(C)C(=O)C1CCCN(C(=O)c2ccccc2-n2cc(CN)cn2)C1` (configuration not stated), `NC(=O)C1CCCN(S(=O)(=O)c2cnn(-c3ccccc3)c2)C1` (configuration not stated) is lower in “Percent Effect” value: 125.8% for the first, 5.842% for the second.

First: NCc1cnn(-c2ccccc2C(=O)NCc2ccncc2)c1
Second: Cc1ccnc(NCCNC(=O)CCNC(=O)c2ccccc2F)c1
The “Percent Effect” value of the first is lower: -9.699% for the first, 6.973% for the second.

Compared with `NC(=O)c1cccc(CNC/C=C/c2ccccc2)c1`, `Cc1cc(CN[C@@H](Cc2ccccc2)C(N)=O)c(C)s1` is lower in “Percent Effect” value: -6.459% for the first, -7.626% for the second.

First: CC(C)OCCOCC(O)CN(C)C(=O)Nc1ccc(F)cc1Cl (configuration not stated)
Second: Cc1ccc(C(CNC(=O)c2cc(CC(C)C)nn2C)N(C)C)cc1 (configuration not stated)
The “Percent Effect” value of the first is lower: -7.203% for the first, -5.66% for the second.

First: CCc1nc(CNc2cc(Cl)ccc2OCC2CCCO2)no1 (configuration not stated)
Second: FC(F)Oc1ccc(NCc2nc(C3CC3)no2)c(OC(F)F)c1
The “Percent Effect” value of the first is lower: -12.87% for the first, 6.863% for the second.

First: COc1cccc(CNc2c(C)cnc3c2c(=O)n(C)c(=O)n3C)c1
Second: CCc1cnc2c(c1NCc1cccc(OC)c1)c(=O)n(C)c(=O)n2C
The “Percent Effect” value of the first is lower: -20.05% for the first, -3.77% for the second.

Compared with `CCc1cnc2c(c1NCc1ccc(OC)cc1)c(=O)n(C)c(=O)n2C`, `CCc1cnc2c(c1Nc1ccc(OC)cc1)c(=O)n(C)c(=O)n2C` is lower in “Percent Effect” value: 121.6% for the first, -2.304% for the second.

First: CCc1cnc2c(c1Nc1cccc(OC)c1)c(=O)n(C)c(=O)n2C
Second: CCc1cnc2c(c1Nc1ccccc1OC)c(=O)n(C)c(=O)n2C
The “Percent Effect” value of the first is lower: 98.75% for the first, 117.3% for the second.

Compared with `CCn1c(Nc2ccccc2OC)nc2c(C)nn(C)c2c1=O`, `CCOc1ccccc1Nc1nc2c(C)nn(C)c2c(=O)n1C` is lower in “Percent Effect” value: 5.481% for the first, -3.425% for the second.

Going from `CCc1cnc2c(c1NCc1ccncc1)c(=O)n(C)c(=O)n2C` to `CCCn1ncc2c(C(=O)Nc3cnn(CC)c3C)cc(C3CC3)nc21`, the “Percent Effect” value rises from -11.7% to 3.978%.

Going from `O=C(N1CCCCC1)N1CCN(CC(O)c2ccc(F)cc2)CC1` (configuration not stated) to `O=C(CN(Cc1cccc(F)c1)CC1CCCO1)N1CCCC1` (configuration not stated), the “Percent Effect” value rises from -12.83% to 12.97%.

Going from `Cc1nc(CNC(=O)Nc2ccc3c(c2)CCCC(=O)N3)sc1C` to `Cc1cc(C)n(CCNC(=O)c2ncc[nH]2)c(=O)n1`, the “Percent Effect” value falls from 3.802% to -0.5408%.

Going from `Cn1c(CO)cnc1SC(C(=O)NC1CC1)c1ccccc1` (configuration not stated) to `Cc1noc(C(C)C)c1C(=O)NCC(c1ccccc1)N(C)C` (configuration not stated), the “Percent Effect” value rises from -13.82% to 108.3%.

First: O=C(NCC(F)(F)F)NC1CCCc2c1cnn2CCO (configuration not stated)
Second: Cn1nc(C2CCCN2)c2c(C(=O)NCC(F)(F)F)cc(C3CC3)nc21 (configuration not stated)
The “Percent Effect” value of the first is lower: 2.681% for the first, 125.9% for the second.

First: CC(C)CC(NC(=O)c1cc(C2CC2)n[nH]1)c1ncnn1C (configuration not stated)
Second: Cn1nc(C2CCNC2)c2c(C(=O)NCC(F)(F)F)cc(C3CC3)nc21 (configuration not stated)
The “Percent Effect” value of the first is lower: -18.23% for the first, 104.4% for the second.

Going from `Cc1csc(N2CCCN(C(=O)c3nccnc3N)CC2)n1` to `Cc1ccc(CN2CCc3onc(C(=O)N4CCCC4)c3C2)o1.O=C(O)C(F)(F)F`, the “Percent Effect” value rises from 0.5076% to 105.8%.

First: CC(C)CN1C(=O)C2(CCCC2)NC1c1c[nH]nc1-c1cccnc1 (configuration not stated)
Second: O=C1CC[C@H]2CN(Cc3cccnc3)CC[C@H]2N1CCc1c[nH]cn1
The “Percent Effect” value of the first is higher: -9.401% for the first, -39.87% for the second.

Compared with `CNC(=O)C(C)(C)N1CCC[C@H]1C(=O)NCCN1CCCC1.Cl.Cl`, `CCN(CC(=O)NC)S(=O)(=O)N1CCCCC1` is lower in “Percent Effect” value: 7.406% for the first, 6.131% for the second.

Going from `CCC(CNC(=O)N1CCOCC2(CCOCC2)C1)c1ccccc1` (configuration not stated) to `O=C(c1cccs1)N1CC(C(=O)N2CCCC2)C2(CCOCC2)C1` (configuration not stated), the “Percent Effect” value rises from -24.39% to -9.07%.

Compared with `CCN(CC1CCCO1)S(=O)(=O)N1CCCCCC1` (configuration not stated), `O=S(=O)(N1CCCC1)N(Cc1ccccc1)CC1CCCO1` (configuration not stated) is higher in “Percent Effect” value: 99.13% for the first, 124.5% for the second.

Compared with `CCN(CC)S(=O)(=O)N1CCCN(CC(=O)NC(C)C)CC1`, `CCN(CC)S(=O)(=O)N1CCCN(CC2CCCO2)CC1` (configuration not stated) is higher in “Percent Effect” value: -10.54% for the first, 96.25% for the second.

Going from `CCS(=O)(=O)CCN(CC1CCCO1)C1CCCC1` (configuration not stated) to `CCN(CCS(=O)(=O)CC)CC1CCCO1` (configuration not stated), the “Percent Effect” value rises from -6.431% to 2.463%.

Compared with `CC(C)N(C)S(=O)(=O)N(Cc1cccs1)CC1CCCO1` (configuration not stated), `CS(=O)(=O)N1CCO[C@@H]2CCN(C(=O)c3cccs3)CC[C@H]21` is lower in “Percent Effect” value: 1.212% for the first, -2.724% for the second.

First: CSc1ncccc1C(=O)N1C[C@H]2CC[C@@H]1CN(c1ncccn1)C2
Second: Cc1ccc(N(C)C2CCN(C(=O)c3ccsc3)CC2)nn1
The “Percent Effect” value of the first is lower: -10.71% for the first, -0.5839% for the second.

Compared with `CN(CC(=O)NCCC#N)C(c1ccccc1)c1ccccc1`, `CN(c1ccccc1C(=O)O)S(=O)(=O)c1cccc2cccnc12` is lower in “Percent Effect” value: -3.756% for the first, -35.11% for the second.

Going from `Cc1noc(C(C)C)c1C(=O)NCC(c1cccs1)N(C)C` (configuration not stated) to `Cc1ccc(C(CNC(=O)c2c(C)noc2C(C)C)N(C)C)cc1` (configuration not stated), the “Percent Effect” value falls from 102.8% to 95.03%.

Going from `CN(C)C(CNC(=O)c1nc(N2CCOCC2)ncc1Cl)c1cccs1` (configuration not stated) to `Cc1ccc(OC2(C(=O)O)CCN(C(=O)c3cccs3)CC2)cn1`, the “Percent Effect” value falls from 4.739% to -10.49%.

Compared with `CC(C)C(=O)NS(=O)(=O)CCc1ccccc1`, `CC(CCSc1ccccc1)N1CCN(C(=O)c2cccs2)CC1` (configuration not stated) is higher in “Percent Effect” value: -1.365% for the first, 0.564% for the second.

Compared with `Cc1ccc(CN2CCO[C@@H]3C[C@@H](C(=O)NC(C)C)C[C@H]32)o1.O=C(O)C(F)(F)F`, `Cc1ccc(CN2CCc3onc(C(=O)NC(C)C)c3C2)o1.O=C(O)C(F)(F)F` is higher in “Percent Effect” value: -8.614% for the first, 106.2% for the second.

Going from `COCc1nn(C)c2c1CN(Cc1cnn(C)c1)CC2.O=C(O)C(F)(F)F` to `Cn1cc(CN2CCc3onc(C(=O)N4CCCC4)c3C2)cn1.O=C(O)C(F)(F)F`, the “Percent Effect” value rises from -20.95% to 123%.

Going from `CC(C)NC(=O)N1CCc2onc(C(=O)Nc3cccnc3)c2C1.O=C(O)C(F)(F)F` to `CC(C)NC(=O)N1CCc2onc(C(=O)NCCN(C)C)c2C1.O=C(O)C(F)(F)F`, the “Percent Effect” value rises from -28.12% to -1.789%.

Going from `Cn1cc(CN2CCc3onc(COc4cccnc4)c3C2)cn1.O=C(O)C(F)(F)F.O=C(O)C(F)(F)F` to `Cc1ccc(CN2CCc3onc(C(=O)Nc4cccnc4)c3C2)o1.O=C(O)C(F)(F)F.O=C(O)C(F)(F)F`, the “Percent Effect” value rises from -7.028% to 119.7%.

First: Cc1ccc(CN2CCc3[nH]nc(C(=O)N(C)C)c3C2)o1.O=C(O)C(F)(F)F
Second: Cc1ccc(CN2CCc3onc(C(=O)NCCN(C)C)c3C2)o1.O=C(O)C(F)(F)F.O=C(O)C(F)(F)F
The “Percent Effect” value of the first is lower: 3.694% for the first, 74.07% for the second.

Going from `Cc1ccc(CN2CCc3[nH]nc(C(=O)N4CCN(C)CC4)c3C2)o1.O=C(O)C(F)(F)F.O=C(O)C(F)(F)F.O=C(O)C(F)(F)F` to `CCO[C@@H]1C[C@H]2CN(Cc3ccc(C)o3)CCN2C1.O=C(O)C(F)(F)F.O=C(O)C(F)(F)F`, the “Percent Effect” value rises from -23.43% to -6.795%.

Going from `CC(C)C(=O)N1CCc2onc(C(=O)NCCN(C)C)c2C1.O=C(O)C(F)(F)F` to `CCS(=O)(=O)N1CCC2(CCN(Cc3nccs3)CC2)CC1.O=C(O)C(F)(F)F`, the “Percent Effect” value rises from 7.945% to 12.02%.

Compared with `O=C(c1cccs1)N1CCC2(CC1)CCN(S(=O)(=O)C1CC1)CC2`, `CS(=O)(=O)N1CCC2(CCN(C(=O)c3cccs3)CC2)CC1` is lower in “Percent Effect” value: 97.11% for the first, 95.21% for the second.

First: CCS(=O)(=O)N1CCC2(CCN(C(=O)c3cccs3)CC2)CC1
Second: O=C(c1ccsc1)N1CCC2(CC1)CCN(S(=O)(=O)C1CC1)CC2
The “Percent Effect” value of the first is lower: 97.57% for the first, 99.84% for the second.

Going from `O=C(O)C(F)(F)F.O=S(=O)(C1CC1)N1CCC2(CCN(Cc3nccs3)CC2)CC1` to `Cn1cnnc1S(=O)(=O)C1CCN(C(=O)c2ccsc2)CC1`, the “Percent Effect” value falls from -4.722% to -15.33%.
